Measured values as given in PubChem BioAssay (EPA / NIEHS).
A structure can be active in one record and inactive in another. Activity calls are given as the source filed them. Rule for the calls: active = hit-call score of the fitted dose curve at least 0.9, where 1 is the maximum; inactive = score below 0.9.

Target: Signal transducer and activator of transcription 3 (Homo sapiens) (UniProt P40763)
Experiment: ATG_STAT3_CIS: Attagene CIS-FACTORIAL HepG2 Assay for human Signal Transducer and Activator of Transcription 3 (STAT3) (AID 2282963)
Conditions: HepG2, Attagene cis-factorial STAT3 reporter transcription; actives raise or lower the signal
Description: ATG_CIS is a cell-based, multiplexed-readout assay that uses HepG2, a human liver cell line, with measurements taken at 24 hours after chemical dosing in a 24-well plate.ATG_STAT3_CIS is one of 52 assay component(s) measured or calculated from the ATG_CIS assay. It is designed to make measurements of mRNA induction, a form of inducible reporter, as detected with fluorescence intensity signals by Reverse transcription polymerase chain reaction (RT-PCR) and Capillary electrophoresis technology.Data from the assay component ATG_STAT3_CIS was analyzed into 1 assay endpoint. This assay endpoint, ATG_STAT3_CIS, was analyzed with bidirectional fitting relative to DMSO as the negative control and baseline of activity. Using a type of inducible reporter, measures of mRNA for gain or loss-of-signal activity can be used to understand the reporter gene at the transcription factor-level as they relate to the gene STAT3. Furthermore, this assay endpoint can be referred to as a primary readout, because this assay has produced multiple assay endpoints where this one serves a reporter gene function. To generalize the intended target to other relatable targets, this assay endpoint is annotated to the dna binding intended target family, where the subfamily is stat protein.
Human liver HepG2 cells are transiently transfected with multiple reporter transcription units (MRTUs) in 6-well plates using FuGene 6 reagent (Roche; 3 ml FuGene/1 mg DNA). The MRTU constructs are regulated by a cis-regulating element (promoter). […] A major difference between the CIS and TRANS system is that in CIS activities of endogenous TFs are measured, whereas the TRANS assay evaluates changes in activities of exogenous, chimeric NR-Gal4 proteins. […] At the end of 24 hour incubation, total RNA was isolated using TriZol reagent (Invitrogen). The isolated RNA is then reverse-transcribed using oligo(dT) primer and Mo-MLV reverse transcriptase (Invitrogen) with DNAse I (Ambion) treatment for 30 min. The one-tenth of the produced cDNA was amplified by PCR using Taq DNA polymerase (Invitrogen) and two reporter sequence-specific primers. The PCR products were fluorescently labeled by primer extension with 6-arboxyfluorescein (6-FAM) 5'-labeled reporter sequence-specific primer (2 min at 95 C, 20 s at 68 C and 10 min at 72 C) and these products were digested with 5U of HpaI (New England Biolabs) for 2h at 37 C. The fragments were purified using Qiaquick PCR columns (Qiagen), analyzed on an ABI 3130xL genetic analyzer (Applied Biosystems) with peak positions identified by using a set of X-rhodamine (ROX)-labeled MapMarker1000 molecular weight standards (BioVentures). The raw capillary electrophoresis data was processed using Attagraph software (Attagene).

Signal transducer and activator of transcription 3 (Homo sapiens), sequence (P40763 whole entry, looked up): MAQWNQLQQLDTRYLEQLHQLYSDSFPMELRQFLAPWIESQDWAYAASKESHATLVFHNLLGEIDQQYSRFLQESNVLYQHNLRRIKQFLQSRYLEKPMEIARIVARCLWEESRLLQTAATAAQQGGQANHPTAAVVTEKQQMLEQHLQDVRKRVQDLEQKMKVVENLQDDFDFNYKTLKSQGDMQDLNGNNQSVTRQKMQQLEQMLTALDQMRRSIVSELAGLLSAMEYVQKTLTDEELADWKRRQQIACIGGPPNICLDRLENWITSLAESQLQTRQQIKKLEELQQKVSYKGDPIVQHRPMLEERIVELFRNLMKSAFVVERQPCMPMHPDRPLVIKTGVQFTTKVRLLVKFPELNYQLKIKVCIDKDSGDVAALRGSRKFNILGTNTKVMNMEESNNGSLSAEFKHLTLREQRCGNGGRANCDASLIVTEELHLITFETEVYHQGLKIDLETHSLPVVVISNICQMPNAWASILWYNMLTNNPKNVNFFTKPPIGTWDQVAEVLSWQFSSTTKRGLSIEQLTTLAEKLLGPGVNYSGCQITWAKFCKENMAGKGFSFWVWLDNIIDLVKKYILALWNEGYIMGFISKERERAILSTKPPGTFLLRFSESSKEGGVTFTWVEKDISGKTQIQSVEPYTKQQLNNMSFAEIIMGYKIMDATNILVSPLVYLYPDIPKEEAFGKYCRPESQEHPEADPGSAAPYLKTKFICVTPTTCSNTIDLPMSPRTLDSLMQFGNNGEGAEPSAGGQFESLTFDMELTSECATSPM

Compound	outcome	AC50
CCN(CC)C(=O)c1cccc(C)c1	inactive	
COC(=O)c1ccc(CNS(C)(=O)=O)cc1S(=O)(=O)NC(=O)Nc1nc(OC)cc(OC)n1	inactive	
CC(=O)[C@H]1CC[C@H]2[C@@H]3CCC4=CC(=O)CC[C@]4(C)[C@H]3CC[C@]12C	inactive	180 µM (active)
CCOC(=O)COc1cc(-n2ncc(C(F)(F)F)c(C)c2=O)c(F)cc1Cl	inactive	
CCC(C)OC(=O)N1CCCCC1CCO (stereo not given)	inactive	
c1ccc2[nH]c(-c3cscn3)nc2c1	inactive	
CC(C)CCCCCCc1ccc(O)cc1	inactive	
CCCCOCCOCCOCc1cc2c(cc1CCC)OCO2	inactive	
CCCCC(CC)COC(=O)c1ccccc1C(=O)O (stereo not given)	inactive	
CCCN(CCC)C(=O)SCC	inactive	
S=C(S)NCCNC(=S)S.[Mn+2].[S-]C([S-])=NCCN=C([S-])[S-].[Zn+2]	inactive	
OB(O)O	inactive	
COC(=O)c1ccccc1S(=O)(=O)NC(=O)Nc1nc(OC(F)F)cc(OC(F)F)n1	inactive	
COCCO	inactive	
CCOC(=O)C(C)Oc1ccc(Oc2nc3ccc(Cl)cc3o2)cc1 (stereo not given)	inactive	
C#CCOC(=O)[C@@H](C)Oc1ccc(Oc2ncc(Cl)cc2F)cc1	inactive	
c1ccc(Nc2ccccc2)cc1	inactive	
Cc1nn(C)c(Oc2ccccc2)c1C=NOCc1ccc(C(=O)OC(C)(C)C)cc1	inactive	
C=CCOC(Cn1ccnc1)c1ccc(Cl)cc1Cl (stereo not given)	inactive	
Oc1ccc(C(c2ccc(O)cc2)C(Cl)(Cl)Cl)cc1	inactive	

Compound	outcome	AC50
O=C(c1ccc(O)cc1O)c1ccc(O)cc1O	inactive	
O=C(O)C1(C(=O)Nc2ccc(Cl)cc2Cl)CC1	inactive	
CN(C)C(=O)Nc1ccc(Cl)c(Cl)c1	inactive	
CCCCC(CC)CN1C(=O)C2C3C=CC(C3)C2C1=O (stereo not given)	inactive	
COc1c(Cl)ccc(Cl)c1C(=O)O	inactive	
CCCOC(=O)NCCCN(C)C	inactive	
CC(C)(C)[C@@H](O)[C@@H](Cc1ccc(Cl)cc1)n1cncn1	inactive	
O=C(Nc1ccc([N+](=O)[O-])cc1Cl)c1cc(Cl)ccc1O	inactive	
C[C@]12CC[C@@H]3c4ccc(O)cc4C[C@@H](CCCCCCCCCS(=O)CCCC(F)(F)C(F)(F)F)[C@H]3[C@@H]1CC[C@@H]2O (stereo not given in full)	inactive	
CCCCCCC(C)OC(=O)COc1nc(F)c(Cl)c(N)c1Cl (stereo not given)	inactive	
CC1(C)C(C=C(Cl)Cl)C1C(=O)OCc1cccc(Oc2ccccc2)c1 (stereo not given)	inactive	
CCOC(=O)c1ccc(O)cc1	inactive	
N#CSCSc1nc2ccccc2s1	inactive	
COC(=O)c1cccc(C)c1S(=O)(=O)NC(=O)Nc1nc(OCC(F)(F)F)nc(N(C)C)n1	inactive	
COC(=O)CSc1cc(N=c2sc(=O)n3n2CCCC3)c(F)cc1Cl	inactive	
CCCCCOC(=O)COc1cc(N2C(=O)C3=C(CCCC3)C2=O)c(F)cc1Cl	inactive	
CSC(=O)c1cccc2nnsc12	inactive	
CCCCOC(=O)C(C)Oc1ccc(Oc2ccc(C(F)(F)F)cn2)cc1 (stereo not given)	inactive	
CCCCOC(=O)[C@@H](C)Oc1ccc(Oc2ccc(C(F)(F)F)cn2)cc1	inactive	
